Source: PubChem BioAssay (National Center for Advancing Translational Sciences (NCATS))
In the library only some 4% were active in any assay of this set; here they are far more common.
D1 ag: activates the human D1 dopamine receptor; P21728; HEK293 T-REx D1 cells, calcium flux, agonist mode; activation, % at 2 µM; 360,000 compounds, 1% hits; AID 504660
Target sequence (P21728 whole entry, looked up): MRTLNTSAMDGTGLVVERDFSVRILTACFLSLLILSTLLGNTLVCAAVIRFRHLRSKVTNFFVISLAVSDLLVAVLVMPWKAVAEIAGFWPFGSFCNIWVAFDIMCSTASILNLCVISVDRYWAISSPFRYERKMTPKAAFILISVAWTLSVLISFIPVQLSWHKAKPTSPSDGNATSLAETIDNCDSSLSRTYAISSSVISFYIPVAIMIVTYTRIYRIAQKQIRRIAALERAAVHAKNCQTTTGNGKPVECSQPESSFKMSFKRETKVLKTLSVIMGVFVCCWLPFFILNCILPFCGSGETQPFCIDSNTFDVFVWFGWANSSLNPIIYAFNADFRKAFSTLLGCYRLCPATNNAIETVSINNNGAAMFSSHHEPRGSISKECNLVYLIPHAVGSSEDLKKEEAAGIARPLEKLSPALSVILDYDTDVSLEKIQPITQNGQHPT
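Inducible HEK293 T-REx D1 cells, force-coupled to calcium signalling, were plated at 4000 cells/well with tetracycline and held overnight at 30 C. After no-wash calcium dye loading, compound-evoked calcium rise over 180 s flagged agonists.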
TRHR PAM: allosteric enhancers of human TRH receptor | P34981 | TRHR cells, fluo-8 calcium fluorescence, EC20 TRH enhancement | enhancement, % at 2 µM | 360,000 compounds, 0.66% hits | AID 493056; in the data active = enhancement above about 30%
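Enhancer read-out: after compound pinning and an initial kinetic agonist-mode read, an EC20 of TRH (10 nM final) was injected and fluo-8 calcium signal (Ex 480/Em 530) followed at 1 s/cycle for 100 cycles in TRHR-expressing cells.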
D1 PAM: enhances dopamine response at the human D1 receptor. P21728. AID 504651. HEK293 TREx D1 cells, calcium flux, dopamine EC20 potentiation. 360,000 compounds, 0.036% hits. potentiation, % at 10 µM; in the data active = potentiation above about 30%
TRHR ag: activates the human TRH receptor | P34981 | TRHR cells, calcium flux fluo-8, FDSS agonist mode | activation, % at 2 µM | 360,000 compounds, 0.18% hits | AID 493084
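TRHR-expressing cells loaded with fluo-8 calcium dye; 23 nL library compound pin-transferred, kinetic FDSS fluorescence (Ex 480/Em 530) recorded about 180 s for agonist-induced calcium release, before a 10 nM TRH EC20 addition for potentiator mode.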
D1 antag: antagonists of human D1 dopamine receptor. activity change, negative = inhibition, % at 10 µM. HEK293 TREx D1 cells, calcium flux, dopamine EC80; hits give low values. 360,000 compounds, 3.2% hits. P21728; in the data active = activity change below about -30%
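Calcium flux readout: force-coupled, inducible Hek293 Trex D1 line, cells induced overnight at 30 C with tetracycline, dye-loaded 30–90 min at RT. Antagonism scored against EC80 dopamine challenge given 180 s after compound.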
GRP78 ERSR act: inducers of ER stress response in human glioma cells; U87-MG GRP78 promoter luciferase reporter, 16 h; Potency, µM, actives largely listed as activators; 420,000 compounds, 0.02% hits; AID 602332; active = well fitted activation curve with a large enough effect; inconclusive = small, poorly fitted or top-dose-only effect; inactive = no such curve, though single readings can be large or run the other way; also: series mostly up to about 76 µM; nearly all actives have a fitted effect of over 35% in size
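Stably transfected U87-MG glioma cells carrying a GRP78-based luciferase sensor; 16 h compound incubation. Luminescence end-point read 10 min after Bright-Glo addition at room temperature.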
Numbers stand for hits; 0 = inactive; ? = inconclusive; - = no result given; ! = a repeat was not active. Rule as the data show it, unless noted: active = activation above about 30%; inactive = the rest.

SMILES	D1 ag	TRHR PAM	D1 PAM	TRHR ag	D1 antag	GRP78 ERSR act
C=C(C)C(=O)Nc1cccc(C2=NOC3(C2)C[C@@H](C(N)=O)N(C(=O)c2cc([N+](=O)[O-])cc([N+](=O)[O-])c2)C3)c1 (stereo not given in full)	0	0	0	0	0	0
COc1ccc(CNc2ncnc3ccc(-c4ccccc4OC)cc23)c(OC)c1	-	-	-	-	-	0
CCC1=C(c2ccc(C)cc2)S(=O)(=O)N=C1N1CCC(C(=O)NCCc2ccc(Cl)cc2)CC1	0	0	0	0	0	0
O=[N+]([O-])c1ccc(N/N=C/c2c[nH]c3ccccc23)c(S(=O)(=O)Nc2ccc(Cl)cc2)c1	45.1	0	0	0	0	0
CCOc1ccc(NC(=O)CN2CCN(CC(=O)Nc3ccccc3OCC)CC2)cc1	0	0	0	0	0	0
C1CCN(C2CCN(c3nc4nonc4nc3N3CCSCC3)CC2)C1	0	0	0	0	0	0
COc1ccc(C(=O)c2ccc(OC)cc2OC)cc1	0	0	0	0	-49	0
CC(=O)c1ccccc1OCCOCCOCCOc1ccccc1C(C)=O	0	0	0	0	0	0
Cc1cc(NC(=O)CS(=O)(=O)c2cn(Cc3cccc(F)c3)c3ccccc23)no1	0	0	0	0	0	0
CCOC(=O)N1CCN(c2ncnc3c2[nH]c2ccc(OC)cc23)CC1	0	0	0	0	0	0
NC(=O)CSc1nc2c(sc(=S)n2-c2ccccc2)c(=O)[nH]1	0	0	0	0	-38.2	0
CN(C)C1=NCCN1CCc1cccc(F)c1	0	0	0	0	0	0
CCCN1CCN(CCCNC(=O)Cn2c(-c3cccs3)cc3cc(Cl)ccc32)CC1	35	0	0	0	0	0
O=C(CSc1nc2ccccc2o1)Nc1ccccc1	0	0	0	0	-37	0
COC(=O)C1=C(C)N(Cc2ccco2)C(=O)N[C@H]1c1ccccc1	0	0	0	0	-49	-
CCCCN(C=O)c1c(CC)nc2ccc(C(=O)Nc3cc(-c4ccccc4)ccc3OC)cn12	-	-	-	-	-	0
CCCCOc1ccc(CONS(=O)(=O)c2ccc(NC(C)=O)cc2)cc1Cl	135.5	0	0	0	0	0
O=C(O)CCc1cc(F)c(S(=O)(=O)N2CCN(S(=O)(=O)c3ccc4c(c3)OCCO4)CC2)cc1F	0	0	0	0	0	-
Cc1cc2ccccc2n1CCNCc1c(C(=O)N2CCOCC2)nc2ccccn12	0	0	0	0	0	0
CCCNC(=O)c1[nH]c(C)c(C(=O)OCC)c1C	0	0	0	0	-40	-
CC(C)CC(NC(=O)C1CCC(C)CC1)C(=O)Nc1cccnc1 (stereo not given)	0	0	0	0	-35	0
CCN1CCN(c2c(S(=O)(=O)c3ccc(C)c(C)c3)cnc3cc(OC)c(OC)cc23)CC1	0	0	0	0	-66	0
CCN(CC)S(=O)(=O)c1cccc(NC(=O)COC(=O)/C=C/c2cccs2)c1	0	0	0	0	-31	0
C[C@H]1C(=O)N(S(=O)(=O)c2ccccc2[N+](=O)[O-])[C@H]1c1ccc(-c2ccccc2)cc1	-	-	-	-	-	0
O=C(Nc1cccc(Cl)c1)Nc1ccccc1C(=O)O	0	0	0	0	0	0
SMILES	D1 ag	TRHR PAM	D1 PAM	TRHR ag	D1 antag	GRP78 ERSR act
S=C(NCC1CCCO1)N1CCN(c2nc(-c3ccc(Cl)cc3)cs2)CC1 (stereo not given)	0	0	0	0	-30.2	0
FC(F)C(F)(F)c1cc(-c2ccc(Cl)cc2)n[nH]1	85.9	0	0	0	-45.6	0
COc1ccc(C)cc1Nc1n[n+](-c2ccccc2)c(-c2ccc(NC(C)=O)cc2)s1	0	0	0	0	-31	0
CC(C)CCNC(=O)CN1C(=O)COc2ccc(S(=O)(=O)N3CCOCC3)cc21	0	0	0	0	-47	0
Cc1nc(C(=O)N(Cc2cc3ccc(F)cc3nc2N2CCC(O)CC2)CC2CCCO2)cs1 (stereo not given)	-	-	-	-	-	0
COc1ccc(CNC(=O)c2ccc(C(C)C)cc2)cc1	0	0	0	0	-46.6	0
CCc1ccc2cc(F)cc(F)c2n1	-	-	-	-	-	0
CC1(c2ccc(OC(F)F)cc2)NC(=O)N(CC(=O)Nc2ccc(F)cc2)C1=O (stereo not given)	0	0	0	0	0	0
COc1ccc(CC(=O)N2CCCc3ccccc32)cc1	0	0	0	0	0	0
S=C(Nc1ccc(Cl)c(Cl)c1)NC1CCN(Cc2ccccc2)CC1	47.3	0	0	0	-43.4	0
CCCCN(CC)CCNc1c(NC2CCN(C(=O)OCC)CC2)c(=O)c1=O	0	0	-	0	-63	0
O=C(NCc1ccc(Cl)cc1)c1cccc(S(=O)(=O)N2CCCC2)c1	0	0	0	0	-39.8	0
COc1cc(C)c(NC(C)C(=O)c2c(C)[nH]c3ccccc23)cc1OC (stereo not given)	-	-	-	-	-	0
CN(C(=O)c1cccc(NC(=O)Cc2ccc(NC(=O)C3CCN(C(=O)c4ccccc4)CC3)cc2)c1)C1CCCCC1	-	-	-	-	-	0
CCN(CC)CCNC(=O)C(C)c1nn(CC)c(=O)c2ccccc12 (stereo not given)	0	0	0	0	-57	0
CCOC(=O)N1CCC(Nc2c(NCCCN(CC)CC)c(=O)c2=O)CC1	0	0	-	0	0	0
O=S(=O)(Nc1ccc(Cc2ccncc2)cc1)c1ccc(Br)cc1	0	0	0	0	-73	0
C(=C\c1nccc2c1[nH]c1ccccc12)/c1ccccc1	0	0	0	0	-36.9	0
O=C1c2ccccc2C(Nc2cccnc2)N1Cc1ccccc1Cl (stereo not given)	0	33	0	0	0	0
COc1cc(N2CCCC2)c(OC)cc1/C=C(/C#N)c1cccc(F)c1	56	0	0	0	0	0
CC(C)CCNCC(O)CON=C1c2ccccc2-c2ccccc21 (stereo not given)	50	0	0	0	0	0
Cc1ccc(CNC(=O)c2cc3sccc3n2Cc2ccc(Cl)cc2)cc1	0	0	0	0	0	0
COc1cc(C(=O)O[C@@H]2CC3CC[C@]2(C)C3(C)C)ccc1O	-	-	-	-	-	0
CC(C)C[C@@H](CN=[N+]=[N-])N1CCN(C)CCC1=O	0	31	0	0	0	0
CN(Cc1c(C(=O)N(C)Cc2ccccc2)nc2ccccn12)CC1Cc2ccccc2O1 (stereo not given)	0	0	0	0	0	0
SMILES	D1 ag	TRHR PAM	D1 PAM	TRHR ag	D1 antag	GRP78 ERSR act
CNC(=O)COC(=O)c1ccccc1C(=O)c1ccc(Cl)c([N+](=O)[O-])c1	0	0	0	0	0	0
O=c1cc(O)c(-c2ccc(Cl)c(Cl)c2)c(Cl)[nH]1	0	35	0	0	0	0
COc1cccc(/C=N/NC(=O)CNC(=O)c2ccncc2)c1O	0	0	0	0	-41	0
CCCCNC(=O)c1ccc2c(SCC(=O)O)c3c(nc2c1)CCCC3	0	0	0	0	0	0
Cc1cc(OCc2cc(C(=O)N(C)CCCN3CCOCC3)no2)cc(C)c1Cl	35	0	0	0	0	0
Cc1ccc(C(=O)CSc2nc(-c3ccccc3)ccc2C#N)cc1	36	0	0	0	0	0
Cc1ccccc1-c1nc(CN2CCC(C(=O)NCc3ccc(F)cc3)CC2)c(C)o1	41	44	0	0	0	0
